# High-throughput results deposited in PubChem by Center for Chemical Genomics, University of Michigan.
# Most compounds without a hit are left out; they make up all but 0.9% or so of the library.
# CDC25B CDK2 inh: primary biochemical HTRF screen for blockers of M-phase inducer phosphatase 2 binding to CDK2/cyclin A. 0.72% of 94,000 active. HTRF CDC25B-CDK2/CyclinA binding, anti-His/anti-Flag; active compounds read high. z-score (test concentration not listed). P30305+P24941; in the data active means z-score above about 3.2
# TAR Tat displ: TAR RNA-Tat peptide displacers, HIV-1, primary screen, biochemical, FRET, FAM/TAMRA-labeled Tat; HIV-1 TAR RNA, Tat peptide displacement FRET; active compounds read high; z-score (no concentration beside the values); 0.6% of 100,000 active; active means z-score of 3 or more in at least 2 runs
# Hits are given with their value; - = inactive; . = not tested or not shown.
SMILES,CDC25B CDK2 inh,TAR Tat displ
CCC12CN3CC(CC)(CN(C1)C3C1CCOC(C)(C)C1)C2=O (stereo not given),-,-
Cc1c(-c2nc(-c3ccc(Cl)cc3)no2)nnn1-c1cc(F)ccc1F,.,-
O=C(Nc1ccc(-n2nncc2-c2ccco2)cc1)c1cnc2n(c1=O)CCS2,.,7.35
CCOC(=O)c1c(S(=O)(=O)N2CCCC(C(=O)NC3CCCC3)C2)c(C)n(CC)c1C (stereo not given),.,-
C=CCSc1nnc(NC(=O)c2cc(=O)c3cc(CC)ccc3o2)s1,-,9.8
COc1ccc2cc(NC(=O)Nc3ccc(OC)c4cccnc34)n(C)c2c1,14.4,-
CN1C(=O)c2cc(NC(=O)c3cccnc3)ccc2N2CCN=C12,.,-
COC(=O)C(N)Cc1ccc(O)c(O)c1 (stereo not given),-,-
Cn1c(=O)c2c(-c3ccc(Br)cc3)n(-c3ccc4c(c3)nc(CO)n4C)cc2n(C)c1=O,14.8,-
C=CCSC1=C(C#N)C(c2cccs2)C(C(=O)OCC)=C(c2ccccc2)N1 (stereo not given),-,-
Brc1cccc(C2Nc3cccc4cccc(c34)N2)c1,-,-
O=C(O)/C=C/C(=O)Nc1ccc(C(F)(F)F)cc1NC(=O)/C=C/C(=O)O,-,.
CC1=C(c2ccc(C)cc2)S(=O)(=O)NC1=NCCCN1CCN(C2CCCCC2)CC1,-,-
CCCN1CCN(c2cc(NCCCOCC)c3c4c(onc24)-c2ccccc2C3=O)CC1,-,6.3
COC(=O)C1=C(C(=O)OC)SC(=C2C(=S)C(C)(C)Nc3ccc(OC)cc32)S1,-,-
Cc1c([N+](=O)[O-])sc2nc[nH]c(=O)c12,-,11.4
COC(=O)c1cc(NC(=O)c2ccc3ccccc3c2)cc(C(=O)OC)c1,-,.
CCCCNc1nc(SC)nc(-c2ccccc2)c1C#N,-,-
COc1cc(C(=O)Nc2ccccc2SCCC#N)cc(OC)c1OC,-,.
O=C1CC(C(=O)Nc2ccc(Cl)cc2)n2ncnc2N1 (stereo not given),3.9,-
CCC(CC)C(=O)N1CCN(c2nc3cc(Br)ccc3n3cccc23)CC1,-,-
O=C(Nc1ccccc1)N1CCSc2ncccc21,.,-
O=C(Nc1cc(-c2ccc(F)c(F)c2)no1)c1ccc(Cl)cc1,-,-
C=C[C@@](C)(O)CCC1C(=C)C[C@H](O)C2C(C)(C)CCCC12C (stereo not given in full),.,-
Cc1cc(C)n(CC(C)O)c(=O)c1C#N (stereo not given),16,-
SMILES,CDC25B CDK2 inh,TAR Tat displ
CC(=O)Oc1ccc2ccccc2c1-c1c(OC(C)=O)ccc2ccccc12,-,-
O=C(CCC(=O)N1c2ccccc2NC2=C(C(=O)CCC2)C1c1ccco1)NC1CCCCC1 (stereo not given),.,3.6
O=C1C[C@@H](c2ccc(O)c(O)c2)Oc2c1ccc(O[C@@H]1O[C@H](CO)[C@@H](O)[C@H](O)[C@H]1O)c2O,.,17
Cc1nn2c(=O)cc(CN(C)c3ccccc3)nc2s1,.,-
Cc1nn(-c2nc3ccccc3[nH]2)c2c1C(c1ccc(C(=O)O)cc1)CC(=O)N2 (stereo not given),.,25.1
Fc1cccc(Nc2ncnc3onc(-c4ccc(Cl)cc4)c23)c1,.,18
C=CCOc1ccc(C2c3c(-c4c(C)cc(C)cc4O)n[nH]c3C(=O)N2CCO)cc1 (stereo not given),-,-
COc1cc(NC(=O)C(C)CS(=O)(=O)c2ccc3c(c2)NC(=O)C(C)S3)cc(OC)c1 (stereo not given),.,15
C[C@](N)(Cc1ccc(O)cc1)C(=O)O,-,.
CN(CC(=O)N1CCc2ccccc2C1)S(=O)(=O)c1ccc2c(c1)CCCC(=O)N2,.,-
Oc1ccc(-c2csc(Nc3ncccn3)n2)cc1O,-,.
COc1ccc(NC(=O)CSc2ccsc2[N+](=O)[O-])cc1Cl,-,10
CCn1cnc2cc(NCc3cccc(Br)c3)ccc21,13,-
O=c1[nH]c2ccc(NCc3ccc(-c4ccc(Cl)cc4)o3)cc2[nH]1,10,-
COc1ccc(N2CSC3=C(C#N)C(c4ccc(SC)cc4)CC(=O)N3C2)cc1 (stereo not given),-,-
COC(=O)C[C@H]1C(C)(C)C(=O)[C@@H]2CC3=C4CC(=O)O[C@@H](c5ccoc5)[C@]4(C)CCC3C1(C)C2=O (stereo not given in full),.,-
CCOC(=O)c1cnc(SCc2ccc(Br)cc2F)nc1N,.,-
CC12OC(C(Br)C1Br)C1C(=O)OC(=O)C12 (stereo not given),6.1,.
Cc1ccc(-n2cc3c(c2-c2ccc(Br)cc2)c(=O)n(C)c(=O)n3C)cc1,-,-
CCOc1ccc(-c2nc3c(c(Cc4ccccc4)nn3-c3ccccc3)c3cc(OC)c(OC)cc23)cc1OCC,-,.
Cn1cc(NC(=O)NC2CCCCC2)c2ccccc2c1=O,19,-
Cc1ccc(C(=O)NCc2cn[nH]c2C)cc1NC(=O)C1=CSCCO1,.,-
O=C(Cc1ccccc1)N(c1ccc2oc(=O)sc2c1)S(=O)(=O)c1ccccc1,-,-
O=C(O[C@@H]1Cc2c(O)cc(O)cc2O[C@@H]1c1cc(=O)c(O)c2c(O)c(O)cc([C@H]3Oc4cc(O)cc(O)c4C[C@H]3O)c2c1)c1cc(O)c(O)c(O)c1,.,30
O=c1[nH]c2ccc(NCc3ccc4c(c3)OCO4)cc2[nH]1,-,-
SMILES,CDC25B CDK2 inh,TAR Tat displ
Cn1c(=O)c2c(-c3ccc(Br)cc3)n(-c3ccccc3N)cc2n(C)c1=O,-,-
N#Cc1nc(/C=C/c2cccs2)oc1NCc1cccnc1,-,-
O=C(Nc1ccc2c(c1)OCCO2)C1CCN(S(=O)(=O)c2ccc3[nH]c(=O)ccc3c2)CC1,.,-
Cc1ccc(N2C(=O)Nc3ccccc3S2(=O)=O)cc1,.,-
CN(C)CCCNc1cc(N2CCN(C3CCCCC3)CC2)c2noc3c2c1C(=O)c1ccccc1-3,-,8.7
CC1CCc2c(sc3nnn(CC(N)=O)c(=O)c23)C1 (stereo not given),-,-
CCN(CC)S(=O)(=O)c1c(C)nn(S(=O)(=O)c2ccc(Br)cc2)c1C,.,-
COc1cc(-c2nc(-c3ccccc3)c(-c3ccccc3)[nH]2)ccc1O,-,.
COc1ccc(C2CC(=O)C3=C(C2)NC(C)=C(C#N)C3c2ccc(F)cc2)cc1 (stereo not given),-,-
CN(C(=O)CSc1nc(-c2ccccc2)nc2cc(=O)[nH]n12)c1ccccc1,.,-
Cc1cc(C)cc(NC(=O)NCc2c(-n3cccc3)sc3c2CCCC3)c1,-,-
c1ccc(-n2cnc3cc(NCc4ccco4)ccc32)cc1,-,-
CN(C)CCNC(=O)c1cnn2c3c(cnc12)C(=O)CC(C)(C)C3,.,-
O=C(CN1C(=O)c2cccnc2Sc2ccccc21)Nc1ccc2c(c1)OCCO2,.,-
CCOC(=O)C1=C(C)Nc2nc(SC)nn2C1c1ccccc1C (stereo not given),-,-
Cc1ccc(-n2cnc3cc(NCc4ccncc4)ccc32)cc1,-,-
CN(C)c1ccc(C2Nc3cccc4cccc(c34)N2)cc1,-,-
C=CCN1/C(=C/c2cc[n+](C)cc2)Sc2ccccc21,-,4.14
Cc1nc(N=Nc2ccc(C(=O)O)cc2)c(COP(=O)(O)O)c(C=O)c1O,-,.
Fc1ccc(-c2noc3ncnc(Nc4cccc(Cl)c4)c23)cc1,.,-
CCOC(=O)c1ccc(N2CCCCC2)c(N)c1,-,.
Cc1cc(C)cc(NC(=O)C(C)CS(=O)(=O)c2ccc3c(c2)NC(=O)C(C)S3)c1 (stereo not given),.,-
CN(C)CCNC(=O)CSCc1nc2cccnc2n1C1CCCCC1,.,-
Cc1ccc(CNC(=O)Cn2ncn3c(c(-n4cccc4)c4c5c(sc43)CCCC5)c2=O)cc1,-,11.7
